Assay [1] is described as follows: inhibitors of TNFa-induced NFkB p65 translocation, primary screen, imaging, HUVEC, MLSMR starter and 10KST1 sets (AID 438;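 active = inhibition above 20% together with a positive visual image hit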;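 also: compound added about 3h40 before a 20 min TNFalpha stimulation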;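 as to inhibition: signal is the nuclear over cytoplasmic p65 intensity ratio per well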). The following applies: HUVEC TNFa-induced p65 nuclear translocation; cell count: measured here: nuclei count (cytotoxicity indicator), at 2.08 µM; inhibition: at 2 µM, stronger effect = higher value, 0% TNFa-plus-vehicle, 100% no-TNFa wells.
The nature of assay [2]: reduction of polyQ htt aggregates in cells – imaging, exon1htt(103Q)mCFP cells, high-content imaging, primary screen (AID 483;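 active = visual image review flags a hit and inhibition of aggregation exceeds 20%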;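 also: compound exposure lasted 3 days before fixation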;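 as to nuclei count: percent of the per-plate median nuclei count of sample wells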). The following applies: exon1htt(103Q)mCFP cell line, aggregate imaging, at 2 µM; inhibition of aggregation: stronger effect = higher value; nuclei count: measured here: cell count, toxicity.
A short description of assay [3]: endothelial E-selectin expression blockers – imaging, HUVEC, immunofluorescence, MLSMR starter and 10KST1 sets, primary screen (AID 487;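 active = visually confirmed hit in the image check and inhibition above 20%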;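 as to inhibition: signal is fraction of cell area covered by stained E-selectin grains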;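 as to nuclei count: 100% = median nuclei count of all wells on the same plate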). As to conditions: HUVEC TNFalpha-induced E-selectin immunofluorescence imaging, at 2 µM; inhibition: stronger effect = higher value; nuclei count: measured here: cell number, toxicity.
Assay [4] is described as follows: Primary imaging screen for DUSP6 inhibitors that restore phospho-Erk in transfected HeLa cells, chemical complementation (AID 609;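 active = compounds giving at least 50% inhibition in the cell-based MKP-3 phosphatase rescue imaging test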;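 as to inhibition: phospho-Erk level distribution per well compared with pooled transfected vehicle control wells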). As to conditions: HeLa MKP-3 transfected, phospho-Erk imaging KS statistic, at 10 µM, cells stimulated with TPA for 15 min.
Assay [5] addresses Dual specificity protein phosphatase 6 (Homo sapiens) (UniProt Q16828). The description is as above. The following applies: HeLa MKP-3 transfected, phospho-Erk imaging KS statistic; at 10 µM; stronger effect = higher value; cells stimulated with TPA for 15 min.
In assay [6] the target is Voltage-gated potassium channel subunit beta-2 (Rattus norvegicus) (UniProt P62483). The assay is described as follows: inhibitors of rat Kvbeta2 reductase activity – biochemical, NADPH fluorescence, primary screen (AID 622;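 active = fluorescence slope higher than the sample average by over 3 SD, cut at about -0.22 in these data, passing the limit was not always enough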;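 also: slope of raw intensity against log time taken from 70 to 1610 s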). As to conditions: recombinant KvBeta, 4-cyanobenzaldehyde reduction, at 10 µM, stronger effect = higher value.
The target is the same in assay [7]. Description: enhancers of rat Kvbeta2 NADPH turnover – biochemical, NADPH fluorescence, primary screen (AID 623;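 active = NADPH fluorescence slope more negative than the mean of all samples by about 3 SD, 99.7% confidence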;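 also: fluorescence intensity change per second fitted from 20 to 320 s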). The following applies: Recombinant KvBeta, NADPH fluorescence decrease slope, 10 min; at 10 µM; stronger effect = lower value.
For assay [8], the target named is Alpha-2C adrenergic receptor (Homo sapiens) (UniProt P18825). The assay is described as follows: compounds altering alpha2C-coupled GIRK flux – cell-based, HEK293 alpha2C/GIRK1/2, thallium flux, primary screen (AID 624;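 active = fluorescence slope after compound addition differing from the mean of all screened samples at 99.7% confidence, in either direction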;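 also: slope of fluorescence ratio to pre-addition baseline per second over 15 to 24 s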). The following applies: thallium flux BTC fluorescence, at 10 µM, actives lie on both sides.
Assay [9] in a line: inhibitors of larval lipid processing in zebrafish, primary screen, whole organism, PED6 fluorescence, gall bladder and intestine (AID 686;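 active = a full or partial loss of lipid-probe fluorescence in the fish gall bladder, intestine or both, judged by eye; inactive = no fluorescence loss, or compound toxic to the fish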;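 also: larvae 5 to 7 days old with five fish per well; signal comes from phospholipase A2 cleavage of quenched PED6 carried via bile; overnight exposure to compound and PED6 before scoring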). The following applies: Zebrafish larvae PED6 lipid processing, fluorescence scoring; screened at 20 µM (by protocol).
Assay [10] in a line: loss of swimming-algae plug formation – whole organism, Chlamydomonas reinhardtii, WT vs cilia-less mutant, absorbance, 96-well, primary screen (AID 463189).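 Also: 0% = wild type cc124 cells in DMSO and 100% = ciliumless bld1 mutant cells.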 The following applies: Chlamydomonas reinhardtii gravitaxis, OD600 absorbance, 2 days; at 10 µM; stronger effect = higher value.
Assay [11] in a line: blockers of RIG-like receptor reporter activation – cell-based, Sendai virus stimulus, luciferase, 10K MLSCN set, TLR/RLR signaling modifier project, primary screen (AID 602276;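 active = inhibition at or above 50% at 10 µM; inactive = inhibition below 50%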;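 also: firefly luciferase from ISG56 promoter only with Renilla not read in this screen; 0% = Sendai virus plus DMSO and 100% = medium plus DMSO without virus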). As to conditions: HEK293 RL24 IRF3 luciferase reporter, at 10 µM, stronger effect = higher value. For orientation: In a reporter assay the amount or activity of a reporter protein is the signal.
Assay [12] in a line: TLR3 IRF3 reporter activation blockers – cell-based, poly I:C stimulus, luciferase, 10K MLSCN set, primary screen (AID 602277;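 active = inhibition of the reporter signal at or above 50%; inactive = inhibition below 50%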). As to conditions: HEK293-TLR3 RL24 IRF3 luciferase reporter, at 10 µM, stronger effect = higher value.
[13] abbreviates: measured here: cell density z-score.
[14] abbreviates: measured here: nuclear c-Myc green intensity z-score.
Where [15] appears, read: measured here: nuclear pErk red intensity z-score, stronger effect = higher value.

“And” between values parts separate entries of the source, which are not always exact repeats. Equal values may be shown once. The source made the active and inactive calls.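 The calls were made as follows, unless noted: active = inhibition at or above 50% relative to wild type and mutant plate controls; inactive = inhibition below 50%.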

In general, inhibition refers to the relative decrease from the control value, in per cent.

Sequence of Dual specificity protein phosphatase 6 (Homo sapiens) (Q16828 whole entry, looked up): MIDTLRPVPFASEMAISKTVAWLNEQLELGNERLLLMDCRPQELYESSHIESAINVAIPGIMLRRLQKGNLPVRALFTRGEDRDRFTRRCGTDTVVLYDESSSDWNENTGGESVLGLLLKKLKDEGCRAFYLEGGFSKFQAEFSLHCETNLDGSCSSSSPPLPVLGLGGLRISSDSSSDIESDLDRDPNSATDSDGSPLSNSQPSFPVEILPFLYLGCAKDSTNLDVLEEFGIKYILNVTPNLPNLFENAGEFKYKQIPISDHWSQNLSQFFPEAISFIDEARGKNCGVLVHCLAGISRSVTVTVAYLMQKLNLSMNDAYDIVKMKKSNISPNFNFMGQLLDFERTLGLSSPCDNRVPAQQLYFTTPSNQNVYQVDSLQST
Sequence of Alpha-2C adrenergic receptor (Homo sapiens) (P18825 whole entry, looked up): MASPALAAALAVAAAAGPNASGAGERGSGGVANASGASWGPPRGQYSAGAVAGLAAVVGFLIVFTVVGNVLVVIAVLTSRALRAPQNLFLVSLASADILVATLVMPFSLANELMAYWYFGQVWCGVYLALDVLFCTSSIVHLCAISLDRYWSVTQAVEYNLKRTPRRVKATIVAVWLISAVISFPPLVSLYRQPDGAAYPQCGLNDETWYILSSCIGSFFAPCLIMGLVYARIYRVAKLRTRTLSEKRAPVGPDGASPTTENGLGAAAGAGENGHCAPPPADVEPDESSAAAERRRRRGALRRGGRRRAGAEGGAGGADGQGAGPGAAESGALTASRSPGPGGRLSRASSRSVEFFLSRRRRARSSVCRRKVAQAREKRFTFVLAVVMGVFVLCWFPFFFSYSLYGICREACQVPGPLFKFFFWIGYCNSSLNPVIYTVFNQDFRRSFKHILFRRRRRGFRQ
Sequence of Voltage-gated potassium channel subunit beta-2 (Rattus norvegicus) (P62483 whole entry, looked up): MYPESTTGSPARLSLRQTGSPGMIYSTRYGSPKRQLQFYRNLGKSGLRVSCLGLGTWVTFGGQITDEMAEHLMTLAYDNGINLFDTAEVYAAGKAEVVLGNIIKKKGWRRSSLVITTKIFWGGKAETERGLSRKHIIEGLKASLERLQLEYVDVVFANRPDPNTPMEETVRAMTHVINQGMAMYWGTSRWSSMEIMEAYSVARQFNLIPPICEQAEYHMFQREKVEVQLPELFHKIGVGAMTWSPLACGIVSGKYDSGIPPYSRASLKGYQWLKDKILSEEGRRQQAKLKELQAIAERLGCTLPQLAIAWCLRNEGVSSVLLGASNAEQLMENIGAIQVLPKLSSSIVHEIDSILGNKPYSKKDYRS

Consider `Cn1nnc2c(sc3nc(N4CCOCC4)c4c(c32)CCCC4)c1=O`, for which the cell count in assay [1] stood at 611. Moreover, the inhibition was -5.6% (inactive) in assay [1]; -120% (inactive) in [3]; 28.6% (inactive) in assay [5]; -8.88% (inactive) in assay [10]; -5.47% (inactive) in assay [11]; -2.11% (inactive) in assay [12]. Besides, the inhibition of aggregation in assay [2] is 21.6% (inactive). The nuclei count in assay [2] was 109%; in assay [3], 114%. Moreover, the z-score is 3.22 in assay [4] (setting [13]), -0.738 in assay [4] (setting [14]) and -2.88 in assay [4] (setting [15]). The fluorescence slope in assay [6] was -0.348 (inactive). Moreover, the NADPH fluorescence slope in [7] was -2.4e-05 (inactive). Besides, the slope in [8] is 0.00477 (inactive). Further, in assay [9], the molecule was called inactive.
As to `CCOC(=O)CSC1=C(C#N)C(c2ccc3c(c2)OCO3)CC(=O)N1` (configuration not stated), the cell count in assay [1] came to 562. The inhibition in assay [1] is -1.1% (inactive); in assay [3], -43.4% (inactive); in assay [5], 3.66% (inactive); in assay [10] it was 14.3% (inactive); in assay [11], 36.8% (inactive); in assay [12] it was 34.7% (inactive). Besides, in [2], the inhibition of aggregation was -16.1% (inactive). The nuclei count in assay [2] was found to be 82.2%; in assay [3] it was 80.7%. In addition, the z-score is -0.992 in assay [4] (setting [13]), 0.745 in [4] (setting [14]) and 0.964 in [4] (setting [15]). Further, the fluorescence slope in [6] is -0.471 (inactive). In addition, the NADPH fluorescence slope in [7] is -0.000313 (inactive). Also, the slope in assay [8] was 0.00534 (inactive). The call in [9] was inactive.
Regarding `C[C@]12CCC(=O)C=C1CC[C@@H]1[C@@H]2[C@@H](O)C[C@@]2(C)[C@H]1CC[C@]2(O)C(=O)COC(=O)CCC(=O)O`, the cell count in assay [1] was 638 and 636. Also, the inhibition in assay [1] was 1.3% (inactive) and -6.2% (inactive); in assay [3], -73.5% (inactive) and -140% (inactive); in assay [5] it was 7.39% (inactive) and 11.3% (inactive); in assay [10], 1.85% (inactive) and -7.48% (inactive) and -3.81% (inactive); in [11], 5.11% (inactive) and 1.12% (inactive); in assay [12], 30.2% (inactive) and 30.8% (inactive). Also, the inhibition of aggregation in assay [2] was -14.6% (inactive) and 5.9% (inactive). In addition, the nuclei count is 81.4% and 75.3% in [2]; 113% and 141% in [3]. Further, the z-score in assay [4] (setting [13]) is -0.295 and 0.975; in assay [4] (setting [14]), -0.899 and -0.385; in assay [4] (setting [15]), -0.0646 and -0.0458. For the same molecule, in assay [6], the fluorescence slope was -0.492 (inactive) and -0.463 (inactive). Moreover, the NADPH fluorescence slope in [7] was -9e-05 (inactive) and -1.6e-05 (inactive). Besides, the slope in assay [8] was 0.00441 (inactive) and 0.00453 (inactive). In [9], the result was inactive.
Take `COc1ccc(/C=C/C(=O)Nc2ccccc2C(=O)O)cc1OC`: the cell count in [1] is 476. In addition, the inhibition in assay [1] was -4.9% (inactive); in assay [3], -112% (inactive); in assay [5], 15.3% (inactive); in [10] it was 3.58% (inactive) and -6.51% (inactive); in assay [11] it was 16.4% (inactive); in assay [12], 23.3% (inactive). Further, the inhibition of aggregation in [2] was -20.4% (inactive). For the same molecule, the nuclei count in [2] was 103%; in assay [3], 128%. For the same molecule, the z-score in assay [4] (setting [13]) is 0.437; in [4] (setting [14]), -0.319; in [4] (setting [15]), -0.448. In addition, in assay [6], the fluorescence slope was -0.492 (inactive). For the same molecule, in assay [7], the NADPH fluorescence slope was -8.1e-05 (inactive). The slope in assay [8] was 0.0062 (inactive). In addition, in assay [9], the molecule was classed as inactive.
Regarding `NC(N)=NC(N)=NCCc1ccccc1`, the cell count in [1] was found to be 589. Moreover, the inhibition was -4.3% (inactive) in [1]; -58.8% (inactive) in assay [3]; -2.46% (inactive) in [5]; -5.62% (inactive) in [10]; 10.9% (inactive) in assay [11]; 30.4% (inactive) in [12]. Further, the inhibition of aggregation in [2] was -8.6% (inactive). Besides, the nuclei count in [2] turned out to be 93.2%; in assay [3], 108%. Also, the z-score in [4] (setting [13]) was -1; in assay [4] (setting [14]), -0.445; in [4] (setting [15]), -0.339. The fluorescence slope in assay [6] is -0.439 (inactive). The NADPH fluorescence slope in assay [7] was -1.7e-05 (inactive). Further, the slope in [8] is 0.004 (inactive). Further, the molecule was called inactive in [9].
Consider `CN1CCN(CC(=O)N2c3ccccc3C(=O)Nc3cccnc32)CC1`, for which the cell count in assay [1] was found to be 529. Also, the inhibition in assay [1] is 5.4% (inactive); in assay [3], -81.3% (inactive); in [5], 25.7% (inactive); in assay [10], 1.89% (inactive) and 39.4% (inactive); in [11] it was 18.8% (inactive); in [12], 34.2% (inactive). Besides, the inhibition of aggregation in [2] was -20% (inactive). The nuclei count was 110% in [2] and 123% in assay [3]. Also, the z-score was 2.59 in assay [4] (setting [13]), -0.126 in assay [4] (setting [14]) and -1.97 in assay [4] (setting [15]). For the same molecule, the fluorescence slope in assay [6] was -0.476 (inactive). Further, the NADPH fluorescence slope in [7] is -3.8e-05 (inactive). The slope in [8] is 0.00501 (inactive). In addition, in assay [9], the result was inactive.
